Assay results as given in ChEMBL document CHEMBL2218924, “A broad activity screen in support of a chemogenomic map for kinase signalling research and drug discovery” (Biochem J, 2013).

Key:
[1] = molecular target: Rho-associated protein kinase 2 (Homo sapiens) (UniProt O75116); details: at 1 µM
[2] = molecular target: Rho-associated protein kinase 2 (Homo sapiens) (UniProt O75116); details: at 10 µM
[3] = molecular target: Proto-oncogene tyrosine-protein kinase receptor Ret (Homo sapiens) (UniProt P07949); details: at 1 µM
Chain of Proto-oncogene tyrosine-protein kinase receptor Ret (Homo sapiens) (P07949 whole entry): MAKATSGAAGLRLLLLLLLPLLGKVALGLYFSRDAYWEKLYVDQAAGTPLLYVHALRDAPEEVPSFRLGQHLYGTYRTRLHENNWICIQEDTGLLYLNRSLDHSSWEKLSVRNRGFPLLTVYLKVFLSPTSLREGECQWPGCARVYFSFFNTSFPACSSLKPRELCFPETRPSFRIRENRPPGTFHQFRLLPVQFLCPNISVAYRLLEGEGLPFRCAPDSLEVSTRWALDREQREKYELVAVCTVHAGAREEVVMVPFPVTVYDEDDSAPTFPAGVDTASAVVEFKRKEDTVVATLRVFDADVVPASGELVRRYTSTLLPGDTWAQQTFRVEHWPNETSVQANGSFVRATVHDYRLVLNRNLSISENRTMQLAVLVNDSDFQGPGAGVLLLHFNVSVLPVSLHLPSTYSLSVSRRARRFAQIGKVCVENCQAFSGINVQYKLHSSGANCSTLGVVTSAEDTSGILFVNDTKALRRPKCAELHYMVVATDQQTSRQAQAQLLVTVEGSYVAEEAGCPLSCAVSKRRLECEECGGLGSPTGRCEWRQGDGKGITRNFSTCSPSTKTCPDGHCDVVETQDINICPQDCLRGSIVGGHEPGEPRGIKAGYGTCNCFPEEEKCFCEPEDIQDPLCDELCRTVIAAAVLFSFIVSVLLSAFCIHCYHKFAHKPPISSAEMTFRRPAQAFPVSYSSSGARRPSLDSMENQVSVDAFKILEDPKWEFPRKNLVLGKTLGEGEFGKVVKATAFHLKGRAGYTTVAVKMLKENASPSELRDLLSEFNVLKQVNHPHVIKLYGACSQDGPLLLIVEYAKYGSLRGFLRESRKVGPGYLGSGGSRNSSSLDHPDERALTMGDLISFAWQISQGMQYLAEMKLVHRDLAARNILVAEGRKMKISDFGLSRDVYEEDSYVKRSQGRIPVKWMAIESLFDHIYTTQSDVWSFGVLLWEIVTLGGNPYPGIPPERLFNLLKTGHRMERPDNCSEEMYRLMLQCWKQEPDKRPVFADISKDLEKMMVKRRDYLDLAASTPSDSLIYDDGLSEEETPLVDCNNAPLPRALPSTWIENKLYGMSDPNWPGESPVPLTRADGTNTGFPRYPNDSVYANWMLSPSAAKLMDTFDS

[4] = molecular target: Proto-oncogene tyrosine-protein kinase receptor Ret (Homo sapiens) (UniProt P07949); details: at 10 µM
[5] = molecular target: Macrophage-stimulating protein receptor (Homo sapiens) (UniProt Q04912); details: at 1 µM
Chain of Macrophage-stimulating protein receptor (Homo sapiens) (Q04912 25-304 limits assumed): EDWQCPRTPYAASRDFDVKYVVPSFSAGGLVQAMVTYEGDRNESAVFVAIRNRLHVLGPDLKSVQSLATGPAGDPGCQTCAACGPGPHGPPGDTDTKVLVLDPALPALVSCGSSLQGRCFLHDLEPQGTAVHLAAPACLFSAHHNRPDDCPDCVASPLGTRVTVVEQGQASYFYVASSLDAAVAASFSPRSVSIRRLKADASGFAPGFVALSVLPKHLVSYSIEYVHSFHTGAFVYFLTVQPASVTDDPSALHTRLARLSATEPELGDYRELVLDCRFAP
Chain of Macrophage-stimulating protein receptor (Homo sapiens) (Q04912 310-1400 limits assumed): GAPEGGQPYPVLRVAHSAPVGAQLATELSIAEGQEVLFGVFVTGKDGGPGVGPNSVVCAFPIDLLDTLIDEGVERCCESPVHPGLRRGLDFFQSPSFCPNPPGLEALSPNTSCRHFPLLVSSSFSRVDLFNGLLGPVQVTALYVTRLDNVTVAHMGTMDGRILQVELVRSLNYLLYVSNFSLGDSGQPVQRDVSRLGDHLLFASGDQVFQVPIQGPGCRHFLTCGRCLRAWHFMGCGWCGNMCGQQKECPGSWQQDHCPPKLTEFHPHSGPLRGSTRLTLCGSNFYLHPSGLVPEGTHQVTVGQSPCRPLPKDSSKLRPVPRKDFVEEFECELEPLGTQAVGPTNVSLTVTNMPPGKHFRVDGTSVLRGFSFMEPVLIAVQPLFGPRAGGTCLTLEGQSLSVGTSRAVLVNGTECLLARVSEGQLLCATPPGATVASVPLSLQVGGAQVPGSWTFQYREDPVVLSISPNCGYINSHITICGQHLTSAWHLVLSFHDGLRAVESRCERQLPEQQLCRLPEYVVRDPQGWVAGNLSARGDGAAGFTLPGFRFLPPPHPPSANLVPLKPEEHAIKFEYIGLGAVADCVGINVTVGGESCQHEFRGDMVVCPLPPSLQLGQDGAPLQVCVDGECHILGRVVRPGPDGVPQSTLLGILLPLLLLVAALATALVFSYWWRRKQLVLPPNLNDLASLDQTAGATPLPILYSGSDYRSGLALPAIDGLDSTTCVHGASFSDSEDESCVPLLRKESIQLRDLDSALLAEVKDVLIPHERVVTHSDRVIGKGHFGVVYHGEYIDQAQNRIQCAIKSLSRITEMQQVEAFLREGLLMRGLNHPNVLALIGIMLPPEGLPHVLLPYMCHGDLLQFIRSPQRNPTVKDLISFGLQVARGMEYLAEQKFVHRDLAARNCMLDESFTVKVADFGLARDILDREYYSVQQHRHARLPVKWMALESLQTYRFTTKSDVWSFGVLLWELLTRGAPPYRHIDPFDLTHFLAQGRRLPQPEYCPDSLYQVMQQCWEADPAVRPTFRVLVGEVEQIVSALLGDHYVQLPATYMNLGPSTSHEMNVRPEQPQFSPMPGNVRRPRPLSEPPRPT

[6] = molecular target: Macrophage-stimulating protein receptor (Homo sapiens) (UniProt Q04912); details: at 10 µM
[7] = molecular target: Proto-oncogene tyrosine-protein kinase ROS (Homo sapiens) (UniProt P08922); details: at 1 µM
Chain of Proto-oncogene tyrosine-protein kinase ROS (Homo sapiens) (P08922 whole entry): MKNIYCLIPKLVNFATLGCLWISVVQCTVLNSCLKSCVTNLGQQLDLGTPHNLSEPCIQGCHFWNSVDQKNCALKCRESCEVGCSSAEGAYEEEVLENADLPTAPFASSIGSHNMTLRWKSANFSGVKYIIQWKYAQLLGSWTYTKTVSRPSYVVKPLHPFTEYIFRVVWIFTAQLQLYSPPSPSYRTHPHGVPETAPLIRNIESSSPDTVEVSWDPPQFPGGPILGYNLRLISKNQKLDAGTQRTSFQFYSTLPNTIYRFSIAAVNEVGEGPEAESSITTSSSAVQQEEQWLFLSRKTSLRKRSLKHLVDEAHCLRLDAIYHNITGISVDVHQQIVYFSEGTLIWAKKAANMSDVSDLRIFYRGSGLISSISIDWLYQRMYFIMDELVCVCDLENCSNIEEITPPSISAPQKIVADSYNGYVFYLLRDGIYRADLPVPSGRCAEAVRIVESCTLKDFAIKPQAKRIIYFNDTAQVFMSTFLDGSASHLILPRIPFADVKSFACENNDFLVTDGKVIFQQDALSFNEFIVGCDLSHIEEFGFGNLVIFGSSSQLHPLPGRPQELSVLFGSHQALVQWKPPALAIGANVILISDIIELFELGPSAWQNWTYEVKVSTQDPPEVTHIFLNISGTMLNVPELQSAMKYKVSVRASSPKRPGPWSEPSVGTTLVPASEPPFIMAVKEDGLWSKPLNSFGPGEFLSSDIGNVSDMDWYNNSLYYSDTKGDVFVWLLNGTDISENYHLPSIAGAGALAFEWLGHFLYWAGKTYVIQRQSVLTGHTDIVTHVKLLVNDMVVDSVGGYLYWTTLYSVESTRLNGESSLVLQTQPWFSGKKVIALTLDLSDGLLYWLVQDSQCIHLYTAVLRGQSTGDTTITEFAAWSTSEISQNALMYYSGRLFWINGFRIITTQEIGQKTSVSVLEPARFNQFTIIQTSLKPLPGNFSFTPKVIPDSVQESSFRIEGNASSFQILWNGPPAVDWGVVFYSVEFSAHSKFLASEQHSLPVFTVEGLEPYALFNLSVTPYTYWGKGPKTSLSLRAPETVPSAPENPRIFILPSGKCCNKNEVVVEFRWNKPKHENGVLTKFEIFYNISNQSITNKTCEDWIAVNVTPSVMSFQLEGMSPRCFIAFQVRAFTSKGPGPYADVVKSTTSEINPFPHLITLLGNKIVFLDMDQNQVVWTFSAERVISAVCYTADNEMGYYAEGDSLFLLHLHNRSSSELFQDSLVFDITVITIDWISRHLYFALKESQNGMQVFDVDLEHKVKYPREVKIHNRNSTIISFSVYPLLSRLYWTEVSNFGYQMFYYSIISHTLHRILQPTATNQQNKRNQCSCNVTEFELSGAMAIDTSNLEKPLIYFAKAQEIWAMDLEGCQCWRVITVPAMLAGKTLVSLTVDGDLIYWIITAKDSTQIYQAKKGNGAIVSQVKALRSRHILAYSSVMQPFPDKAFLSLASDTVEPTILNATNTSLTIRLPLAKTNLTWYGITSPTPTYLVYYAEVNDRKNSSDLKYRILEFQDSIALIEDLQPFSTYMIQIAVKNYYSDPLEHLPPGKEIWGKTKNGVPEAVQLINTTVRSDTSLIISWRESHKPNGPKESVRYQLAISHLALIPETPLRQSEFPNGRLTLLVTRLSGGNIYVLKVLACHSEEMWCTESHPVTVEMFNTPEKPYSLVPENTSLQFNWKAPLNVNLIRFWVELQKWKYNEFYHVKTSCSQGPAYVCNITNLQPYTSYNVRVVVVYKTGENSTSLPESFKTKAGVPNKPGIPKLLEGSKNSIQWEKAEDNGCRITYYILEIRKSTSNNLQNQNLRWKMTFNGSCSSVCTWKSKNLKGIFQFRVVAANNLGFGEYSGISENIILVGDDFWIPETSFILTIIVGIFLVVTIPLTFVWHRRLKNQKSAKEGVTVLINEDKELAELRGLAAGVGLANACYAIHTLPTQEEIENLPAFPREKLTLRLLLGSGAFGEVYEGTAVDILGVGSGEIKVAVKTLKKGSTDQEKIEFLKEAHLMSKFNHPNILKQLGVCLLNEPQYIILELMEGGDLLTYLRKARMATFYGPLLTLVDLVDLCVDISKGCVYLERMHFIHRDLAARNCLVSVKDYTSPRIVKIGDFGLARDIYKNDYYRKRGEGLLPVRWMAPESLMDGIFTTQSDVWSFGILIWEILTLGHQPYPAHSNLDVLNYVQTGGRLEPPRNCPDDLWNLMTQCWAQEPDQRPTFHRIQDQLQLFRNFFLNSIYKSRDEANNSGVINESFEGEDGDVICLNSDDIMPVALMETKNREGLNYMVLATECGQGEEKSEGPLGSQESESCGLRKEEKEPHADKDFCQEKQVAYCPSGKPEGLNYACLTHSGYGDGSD

[8] = molecular target: Proto-oncogene tyrosine-protein kinase ROS (Homo sapiens) (UniProt P08922); details: at 10 µM
[9] = molecular target: T1, Tyrosine-protein kinase receptor TYRO3 (Homo sapiens) (UniProt Q06418); details: at 1 µM
T1 sequence (whole entry): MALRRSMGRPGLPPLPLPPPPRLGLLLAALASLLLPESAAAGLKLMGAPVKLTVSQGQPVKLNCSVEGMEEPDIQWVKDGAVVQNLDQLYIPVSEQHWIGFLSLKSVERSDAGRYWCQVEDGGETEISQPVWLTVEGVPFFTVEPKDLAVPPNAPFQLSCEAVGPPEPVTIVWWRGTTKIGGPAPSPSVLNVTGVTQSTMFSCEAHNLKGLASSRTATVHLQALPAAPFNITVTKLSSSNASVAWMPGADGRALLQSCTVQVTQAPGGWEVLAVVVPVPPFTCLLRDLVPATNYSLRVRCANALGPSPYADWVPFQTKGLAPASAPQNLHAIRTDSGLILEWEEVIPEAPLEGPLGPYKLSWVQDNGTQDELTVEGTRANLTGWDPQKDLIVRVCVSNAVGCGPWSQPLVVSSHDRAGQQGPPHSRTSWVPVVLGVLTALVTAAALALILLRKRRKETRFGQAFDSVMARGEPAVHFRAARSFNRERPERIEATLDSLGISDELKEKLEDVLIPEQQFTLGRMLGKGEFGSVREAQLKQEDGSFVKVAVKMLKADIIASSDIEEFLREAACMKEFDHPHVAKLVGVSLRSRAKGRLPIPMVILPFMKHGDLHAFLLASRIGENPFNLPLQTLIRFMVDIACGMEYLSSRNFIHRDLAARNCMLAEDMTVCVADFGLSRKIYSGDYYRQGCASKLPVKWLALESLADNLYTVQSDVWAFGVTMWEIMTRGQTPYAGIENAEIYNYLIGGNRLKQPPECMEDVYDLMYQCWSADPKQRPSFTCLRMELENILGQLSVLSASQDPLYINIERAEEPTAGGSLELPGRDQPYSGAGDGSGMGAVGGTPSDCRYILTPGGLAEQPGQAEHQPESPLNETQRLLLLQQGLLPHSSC

[10] = molecular target: T1, Tyrosine-protein kinase receptor TYRO3 (Homo sapiens); details: at 10 µM

Row | SMILES | residual activity [1] [%] | residual activity [2] [%] | residual activity [3] [%] | residual activity [4] [%] | residual activity [5] [%] | residual activity [6] [%] | residual activity [7] [%] | residual activity [8] [%] | residual activity [9] [%] | residual activity [10] [%]
1 | Oc1n[nH]c2nnc(-c3c(-c4ccccc4)nn4ccccc34)cc12 | 83 | 91 | 102 | 80 | 70 | 53 | 91 | 87 | 109 | 97
2 | COc1ccc(S(=O)(=O)N(CCO)c2ccccc2CN(C)C/C=C/c2ccc(Cl)cc2)cc1 | 100 | 91 | 105 | 87 | 90 | 88 | 105 | 87 | 113 | 112
3 | COc1cc2ncnc(N3CCN(C(=O)Nc4ccc(Oc5ccccc5)cc4)CC3)c2cc1OC | 98 | 87 | 101 | 82 | 74 | 20 | 81 | 86 | 97 | 95
4 | CNc1cc2c(Nc3cccc(Br)c3)ncnc2cn1 | 100 | 85 | 67 | 75 | 88 | 66 | 96 | 99 | 77 | 83
5 | NC(=O)c1ccc2[nH]c(-c3ccc(Oc4ccc(Cl)cc4)cc3)nc2c1 | 83 | 72 | 105 | 85 | 74 | 84 | 92 | 84 | 106 | 97
6 | Nc1cccc(-c2cc3c(Oc4cccc(O)c4)ncnc3[nH]2)c1 | 93 | 87 | 2 | 0 | 83 | 40 | 98 | 60 | 6 | 0
7 | Cc1ccc(S(=O)(=O)/C=C/C#N)cc1 | 89 | 93 | 115 | 90 | 80 | 91 | 104 | 92 | 107 | 99
8 | CC[n+]1c(/C=C/N(C)c2ccccc2)n(-c2ccccc2)c2ccc(-c3nc4ccccc4s3)cc21 | 103 | 93 | 96 | 100 | 97 | 57 | 105 | 102 | 99 | 72
9 | COc1ccc(C(=O)Nc2sc3c(c2C(N)=O)CCCC3)cc1OC | 96 | 80 | 93 | 113 | 99 | 73 | 96 | 97 | 86 | 96
10 | O=C1NC(=O)/C(=C/c2ccc3c(c2)OC(F)(F)O3)S1 | 113 | 89 | 91 | 98 | 100 | 77 | 105 | 108 | 96 | 105
11 | N#Cc1cnc2cnc(NCc3cccnc3)cc2c1Nc1ccc(F)c(Cl)c1 | 2 | 3 | 88 | 62 | 100 | 88 | 67 | 52 | – | –
12 | O=C1Nc2cc(Br)ccc2/C1=C1/Nc2ccccc2/C1=N\O | 90 | 93 | 1 | 0 | 79 | 89 | 90 | 87 | 81 | 78
13 | O=C(Nc1cccc(Nc2nccc(Nc3cccc(C(F)(F)F)c3)n2)c1)C1CC1 | 108 | 88 | 74 | 81 | 93 | 38 | 102 | 68 | 70 | 89
14 | CC(=O)c1ccc(N2CCOCC2)cc1O | 92 | 87 | 99 | 109 | 91 | 77 | 94 | 98 | 86 | 106
15 | Nc1ccc2ncnc(NCCc3ccc(Oc4ccccc4)cc3)c2c1 | 110 | 94 | 76 | 55 | 82 | 70 | 107 | 100 | 113 | 100
16 | CC(C)n1cnc2c(NCc3ccccc3)nc(NCCCO)nc21 | 94 | 90 | 96 | 92 | 88 | 92 | 96 | 93 | 105 | 101
17 | Cc1cncc2cccc(S(=O)(=O)N3CCCN(C(=O)CN)C[C@H]3C)c12 | 1 | -1 | 91 | 90 | 89 | 70 | 90 | 82 | 83 | 95
